Source: PubChem BioAssay (NCATS)
Records with an inconclusive call do not appear. The source made the active and inactive calls. Unless noted, calls come from the whole dose curve; as a rule, active = well fitted curve in the direction sought with a large enough effect; inconclusive = small, poorly fitted or top-dose-only effect, or another doubt; inactive = no such curve, though single readings can be large; an effect the other way counts as inactive or inconclusive.

Tests used:
[1] = qHTS to identify inhibitors of the type 1 interferon - major histocompatibility complex class I in skeletal muscle: primary screen against the NCATS Pharmaceutical Collection (AID 1347407); details: human skeletal muscle cells, IFN-b-induced MHC-I HiBiT luminescence, 24 h; series mostly up to 45.9 µM;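 note: luminescence of HiBiT knocked into endogenous HLA-B as interferon-induced MHC class I level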
Method in brief: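 A qHTS format is used: 8-point, 1:5 compound series with 46 uM top final concentration, applied alongside 4 ng/ml IFN-beta to HLA-B*08:01-HiBiT knock-in myoblasts. Luminescence is measured after 24 h treatment.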

[2] = Primary qHTS for inhibitors of La Crosse Virus (LACV) - induced cell death in SH-SY5Y cells (AID 1508616); details: SH-SY5Y LACV cytopathicity rescue, ATP luminescence, 6 d; series mostly up to 4.29 µM;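 note: top concentration of the series differs between compounds; higher means more rescue of cells from virus-induced death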
Method in brief: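 Screening measures cell viability in LACV-infected SH-SY5Y cultures. Compound was added before virus (0.01 MOI), and ATP was detected by luminescence 6 days later.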

[3] = Primary qHTS for small molecule stabilizers of the endoplasmic reticulum resident proteome: Secreted ER Calcium Modulated Protein (SERCaMP) assay (AID 1508630); details: SH-SY5Y GLuc-SERCaMP (Gaussia luciferase released on ER calcium loss) secretion, thapsigargin, luminescence; series mostly up to 38.4 µM
Method in brief: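 The SH-SY5Y reporter protocol was run at 3 concentrations up to 38.3 uM (primary) or 11 concentrations (follow-up): 16 h compound, 100 nM thapsigargin for 4 h, then extracellular luciferase luminescence.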

[4] = A High-Content qHTS Against Drug Library for the Identification of Small Molecules that Inhibit DYT1 Early Onset Primary Dystonia-Associated Cell Pathology (AID 1645839; calls by dose curve); details: HEK293 Flp-In EGFP-delE TorsinA, punctate imaging, 48 h; series mostly up to 46.1 µM
Method in brief: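 High-content imaging quantified EGFP-TorsinA mislocalization in HEK293-derived cells inducibly expressing DYT1 mutant torsinA, after 48 h exposure to compound given together with tetracycline induction. Cell count served as a toxicity channel alongside %pathology.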

[5] = biological target: Calcium and integrin-binding protein 1 (Homo sapiens) (UniProt Q99828); experiment: Primary qHTS for Identification of Calcium Integrin Binding Protein 1 (CIB1) Competitor (AID 1508620); details: CIB1-GST / FITC-alphaIIb peptide fluorescence polarization; series mostly up to 114 µM;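 note: GST tagged CIB1 binding a fluorescein labelled alphaIIb integrin peptide tracer; top concentration of the series differs between compounds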
Method in brief: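 CIB1-GST (1 uM final) and compound incubated 15 min at room temperature before adding FITC-alphaIIb peptide tracer (100 nM final). Competition for binding read by fluorescence polarization (ex 480, em 540) after another 15 min at room temperature.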

[6] = biological target: Protein phosphatase 1D (Homo sapiens) (UniProt O15297); experiment: Rhodamine-PBP qHTS Assay for Modulators of WT P53-Induced Phosphatase 1 (WIP1) (AID 1347425); details: recombinant WIP1, Rhodamine-PBP phosphate fluorescence, real-time; series mostly up to 57.5 µM
Method in brief: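 The read-out is the change in Rhodamine-PBP fluorescence (f1 - f0, ex 525/em 598 nm) as Pi is released, read each minute for 11 min. Final reaction: 5 nM WIP1, 10 uM phosphopeptide VEPPL-pS-QETFS, 10 uM Rh-PBP, 50 mM Tris-HCl pH 7.5, 30 mM MgCl2. Compound was preincubated with enzyme for 1 hour at room temperature.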

[7] = biological target: Protein phosphatase 1D (Homo sapiens) (UniProt O15297); experiment: RapidFire Mass Spectrometry qHTS Assay for Modulators of WT P53-Induced Phosphatase 1 (WIP1) (AID 1347424); details: WIP1 dephosphorylation of phosphopeptide, RapidFire MS; series mostly up to 63 µM;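 note: amount of dephosphorylated VEPPL-S-QETFS peptide product formed by WIP1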
Method in brief: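 RapidFire mass spectrometry measured dephosphorylated peptide after 5 min room-temperature reaction of 2 uM VEPPL-pS-QETFS with 10 nM WIP1 (50 mM Tris-HCl pH 7.5, 30 mM MgCl2, 0.1 mM EGTA, BSA), following 1 hr compound preincubation; 1 uM isotope-labelled product standard.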

[8] = Confirmatory qHTS for small molecule stabilizers of the endoplasmic reticulum resident proteome: Secreted ER Calcium Modulated Protein (SERCaMP) assay (AID 1508628); details: SERCaMP secreted luciferase ER calcium/proteostasis reporter; series mostly up to 76.3 µM; note: nearly all actives have a fitted effect of over 40% in size
Method in brief: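 GLuc-SERCaMP-expressing SH-SY5Y cells, pretreated 16 h with compound, are challenged with thapsigargin to empty ER calcium stores; after 4 h, coelenterazine is added directly to the medium and luminescence is imaged.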

[9] = qHTS to identify inhibitors of the type 1 interferon - major histocompatibility complex class I in skeletal muscle: primary screen against the NCATS Mechanism Interrogation Plate v5.0 (MIPE) Libary (AID 1347411); details: iHSKM cells + IFN-b, HiBiT-tagged MHC-I luminescence, 24 h; series mostly up to 45.8 µM; note: nearly all actives have a fitted effect of over 65% in size
Method in brief: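 IFN-beta-driven (4 ng/ml) HLA-B-HiBit expression in CRISPR-tagged C25cl48 myoblasts; compounds 11-pt, 1:3, max 46 uM, 24 hr exposure; lytic NanoLuc complementation luminescence.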

Measured: Potency

Chain of Protein phosphatase 1D (Homo sapiens) (O15297 whole entry, looked up): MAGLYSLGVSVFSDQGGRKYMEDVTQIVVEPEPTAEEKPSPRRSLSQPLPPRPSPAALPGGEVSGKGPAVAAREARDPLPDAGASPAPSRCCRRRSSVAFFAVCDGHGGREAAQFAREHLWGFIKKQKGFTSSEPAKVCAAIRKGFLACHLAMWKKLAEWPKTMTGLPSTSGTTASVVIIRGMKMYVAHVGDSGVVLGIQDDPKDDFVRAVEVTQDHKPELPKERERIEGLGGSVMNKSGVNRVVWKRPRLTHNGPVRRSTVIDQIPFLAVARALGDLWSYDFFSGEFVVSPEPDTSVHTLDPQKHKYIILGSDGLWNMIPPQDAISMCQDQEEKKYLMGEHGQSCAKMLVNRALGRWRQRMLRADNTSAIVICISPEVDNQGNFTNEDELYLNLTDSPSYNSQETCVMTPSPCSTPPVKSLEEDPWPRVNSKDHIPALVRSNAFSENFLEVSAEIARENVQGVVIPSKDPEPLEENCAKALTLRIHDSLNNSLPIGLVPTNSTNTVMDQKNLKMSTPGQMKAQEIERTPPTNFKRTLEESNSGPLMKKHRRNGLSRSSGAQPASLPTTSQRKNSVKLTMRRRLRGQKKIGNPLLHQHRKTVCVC
Chain of Calcium and integrin-binding protein 1 (Homo sapiens) (Q99828 whole entry, looked up): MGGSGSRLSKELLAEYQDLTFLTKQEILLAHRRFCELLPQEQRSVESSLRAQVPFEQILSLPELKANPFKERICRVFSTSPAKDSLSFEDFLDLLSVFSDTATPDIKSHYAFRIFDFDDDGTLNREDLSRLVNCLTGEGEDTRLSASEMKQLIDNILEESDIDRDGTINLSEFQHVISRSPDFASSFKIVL

CCCCCCCC(=O)[O-].CCCCCCCC(=O)[O-].[Zn+2]
inactive: [1] | [2] | [3] | [4]

Cc1cc(O)c2c(O)c3c(O)cccc3cc2c1
inactive: [1] | [2] | [5] | [3]

Nc1ncnc2nc[nH]c12
not listed: [7] | [8] | [9]
inactive: all other assays above

CC(=O)N[C@@H](CCC(N)=O)C(=O)O
inactive: [1] | [6] | [2] | [5] | [4]

Cc1ccc(C(=O)Oc2ccc(C(O)CNC(C)(C)C)cc2OC(=O)c2ccc(C)cc2)cc1 (configuration not stated)
inactive: [7] | [6] | [2] | [5] | [3]

OCCOCCN1CCN(C(c2ccccc2)c2ccc(Cl)cc2)CC1 (configuration not stated)
inactive: [1] | [2] | [5] | [3]

CC(C)(C)NCC(O)COc1ccccc1OCC1CCCO1 (configuration not stated)
not listed: [7] | [8] | [9]
inactive: all other assays above

C[C@H]1C[C@H](O)c2ccsc2S1(=O)=O
not listed: [1] | [3] | [9]
inactive: all other assays above

CC1c2ccccc2CN1NC(=O)c1ccc(Cl)c(S(N)(=O)=O)c1 (configuration not stated)
inactive: [9] | [2] | [5] | [3] | [4]

CCCCCC1Nc2cc(C(F)(F)F)c(S(N)(=O)=O)cc2S(=O)(=O)N1 (configuration not stated)
not listed: [1] | [8] | [9]
inactive: all other assays above

COc1c(N2C[C@@H]3CCCN[C@@H]3C2)c(F)cc2c(=O)c(C(=O)O)cn(C3CC3)c12
inactive: [7] | [6] | [2] | [5] | [4]

O=C(Nc1ccc(Cl)cc1)Nc1ccc(Cl)c(Cl)c1
inactive: [7] | [6] | [2] | [5] | [3]

C[C@]12CCC(=O)C=C1CC[C@@H]1[C@@H]2[C@@H](O)C[C@@]2(C)[C@H]1CC[C@]2(O)C(=O)COC(=O)CCC(=O)O
not listed: [1] | [8] | [9]
inactive: all other assays above

CN1[C@@H]2CC[C@H]1CC(NC(=O)n1c(=O)[nH]c3ccccc31)C2 (some centres not stated)
not listed: [1] | [8] | [9]
inactive: all other assays above

CC(NCCC(c1ccccc1)c1ccccc1)c1ccccc1 (configuration not stated)
inactive: [7] | [6] | [2] | [5] | [3]

C[N+](C)(CCOc1ccccc1)Cc1cccs1
not listed: [1] | [8] | [9]
inactive: all other assays above

CC(C)(C)CC(=O)OCC(=O)[C@@]1(O)CC[C@H]2[C@@H]3CCC4=CC(=O)C=C[C@]4(C)[C@H]3[C@@H](O)C[C@@]21C
inactive: [7] | [6] | [2] | [3] | [4]

CC[N+]1(CC)CCC(=C(c2ccccc2)c2ccccc2)C1C (configuration not stated)
not listed: [1] | [8] | [9]
inactive: all other assays above

Cc1cccc(C)c1NC(=O)c1cc(S(N)(=O)=O)c(Cl)cc1O
not listed: [1] | [8] | [9]
inactive: all other assays above

CCCCN(CCCC)C(C(N)=O)c1ccc(OC)cc1 (configuration not stated)
not listed: [1] | [8] | [9]
inactive: all other assays above

CC(C)(C)c1nnc(NS(=O)(=O)c2ccccc2)s1
inactive: [7] | [6] | [2] | [5] | [3]

CCN(CC)CC(=O)OCC(=O)[C@@]1(O)CC[C@H]2[C@@H]3CCC4=CC(=O)CC[C@]4(C)[C@H]3[C@@H](O)C[C@@]21C
inactive: [7] | [6] | [2] | [3]

Nc1ccc2c(c1)CN1C(=O)c3ccccc3C1=N2
not listed: [1] | [8] | [9]
inactive: all other assays above
